# According to PubChem BioAssay AID2796 (The Scripps Research Institute Molecular Screening Center, 2010):
# The whole screen tested about 320,000 compounds, of which about 8,000 (2.5%) were called active. The list comes from a sample in which actives are over-represented; it also holds similar structures and randomly drawn compounds. Unmarked numbers belong to inactive results. No stated cut-off is given here; in the data, active means activation above about 47%; inactive means the rest.
# Target: Aryl hydrocarbon receptor (Homo sapiens) (UniProt P35869)
# Sequence (P35869 whole entry, looked up): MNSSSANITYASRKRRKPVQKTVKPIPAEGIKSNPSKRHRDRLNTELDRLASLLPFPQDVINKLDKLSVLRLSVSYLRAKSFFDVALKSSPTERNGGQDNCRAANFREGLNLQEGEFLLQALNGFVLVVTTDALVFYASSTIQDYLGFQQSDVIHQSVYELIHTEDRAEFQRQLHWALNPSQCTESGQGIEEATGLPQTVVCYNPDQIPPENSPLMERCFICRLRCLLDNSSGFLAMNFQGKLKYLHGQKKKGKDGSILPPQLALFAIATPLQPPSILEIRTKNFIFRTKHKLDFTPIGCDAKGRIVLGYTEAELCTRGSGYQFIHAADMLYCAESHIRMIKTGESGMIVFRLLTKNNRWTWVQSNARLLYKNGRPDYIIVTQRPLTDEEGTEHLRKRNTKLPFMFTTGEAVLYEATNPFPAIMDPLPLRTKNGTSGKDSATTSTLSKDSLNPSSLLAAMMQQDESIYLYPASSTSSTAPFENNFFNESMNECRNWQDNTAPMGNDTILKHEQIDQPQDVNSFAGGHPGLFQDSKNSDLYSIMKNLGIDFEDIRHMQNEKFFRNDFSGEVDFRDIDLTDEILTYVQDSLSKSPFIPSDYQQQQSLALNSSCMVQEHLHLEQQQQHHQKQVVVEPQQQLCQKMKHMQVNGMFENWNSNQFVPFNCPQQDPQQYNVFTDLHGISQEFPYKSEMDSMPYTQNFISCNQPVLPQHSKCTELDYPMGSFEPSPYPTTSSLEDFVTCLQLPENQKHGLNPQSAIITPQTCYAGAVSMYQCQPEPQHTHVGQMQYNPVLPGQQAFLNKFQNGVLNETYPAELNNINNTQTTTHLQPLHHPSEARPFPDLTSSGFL
# Experiment: AHR activators, primary screen, cell-based, luminescence, luciferase reporter, human (AID 2796);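 further: 0% = vehicle wells and 100% = reference agonist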
# Conditions: AHR-responsive luciferase reporter cells, at 5 µM, active compounds read high
row,SMILES,activation
1,COc1ccc(CNC(=O)COC(=O)C(CCSC)N2C(=O)c3ccccc3C2=O)cc1 (stereo not drawn),-0.44%
2,COc1ccc([N+](=O)[O-])cc1-c1nc2ccccc2nc1-c1ccccc1,3.27%
3,O=C(c1c(F)cccc1Cl)N1CCN(S(=O)(=O)c2ccc3c(c2)OCCCO3)CC1,-0.63%
4,O=C(NC1CC1)C(Cc1ccccc1)NS(=O)(=O)c1ccccc1F (stereo not drawn),3.6%
5,Nc1ccn(C2CC(O)C(CO)O2)c(=O)n1 (stereo not drawn),-4.38%
6,COCCN(CCOC)S(=O)(=O)c1ccc(/C(O)=C(\C#N)c2nc3ccccc3[nH]2)cc1,6.43%
7,Brc1ccc(-c2noc(-c3ccccc3)n2)o1,122% (active)
8,O=C1CC2(CCCC2)C(=O)N1CN1CCN(S(=O)(=O)c2ccc(F)cc2F)CC1,1.21%
9,COc1cc(OC)cc(-c2nc3ccccc3c(=O)n2NC(=O)c2cccnc2Cl)c1,4.93%
10,Brc1ccc(-c2nnc(-c3ccccc3)o2)o1,70.7% (active)
11,CCOC(=O)c1ccc(NC(=O)c2ccc(NC(=O)C3CCCO3)cc2)cc1 (stereo not drawn),3.91%
12,FC(F)(F)c1ccc(-n2cn[nH]c2=S)cc1,-2.71%
13,C[C@@H]1NC(=O)c2cc([N+](=O)[O-])cc(F)c2NCCC[C@@H](C(N)=O)NC(=O)[C@H](CC(N)=O)NC1=O,-4.67%
14,CC(NC(=O)CN(C)S(=O)(=O)c1ccc(F)cc1)C1CC2CCC1C2 (stereo not drawn),-0.07%
15,C=CCNc1nc(C)nc(OC)n1,-0.26%
16,Cc1cccc(COc2ccccc2/C=N/Nc2ccc([N+](=O)[O-])cc2)c1,50.4% (active)
17,CCOC(=O)c1cc2ccccc2n1CC(=O)c1ccccc1,24%
18,O=C(NC1CCCC1)C(c1c(F)cccc1Cl)N(C(=O)c1csnn1)C1CC1 (stereo not drawn),1.3%
19,COc1ccc(CN2CCCC(C(=O)N3CCCCC3)C2)cc1 (stereo not drawn),-0.87%
20,O=C(Nc1ccc(N2C(=O)c3cccc4cccc(c34)C2=O)cc1)c1ccc(N2CCCCC2)c([N+](=O)[O-])c1,-0.89%
21,COc1ccc(C(CNC(=O)c2cccc(S(=O)(=O)Nc3ccccc3Cl)c2)N2CCOCC2)cc1 (stereo not drawn),8.55%

row,SMILES,activation
1,CSc1ncccc1C(=O)Nc1nc2ccc(F)cc2s1,79.2% (active)
2,Cc1cc(C)nc(N/N=C/c2c(C)oc3ccccc23)n1,11.9%
3,COc1ccccc1-c1cc(C(=O)N2CCCCC2)no1,32.7%
4,Nc1nc(C23CC4CC(CC(C4)C2)C3)cs1,-0.51%
5,Cc1ccc(Nc2nc(CSc3nnnn3-c3ccccc3)cc(=O)[nH]2)cc1,73.4% (active)
6,COc1ccc(N2CCN(C(=O)c3ccc(N4CCCCS4(=O)=O)cc3)CC2)cc1,1.84%
7,COc1ccc(NC(=O)C2=C(C)NC(=O)NC2c2ccccc2[N+](=O)[O-])cc1 (stereo not drawn),2.47%
8,c1ccc2[nH]c(-c3nc4ccccc4[nH]3)nc2c1,71.2% (active)
9,Cc1ccc2nc(-c3ccc(NC(=O)c4cccnc4)cc3)oc2c1,-9.23%
10,COc1ccc(-c2cc(-c3ccc(N)cc3)nc(N)c2C#N)cc1OC,79.4% (active)
11,CC(C)(C)C1CCC(=NNC(=O)c2ccc(Br)o2)CC1 (stereo not drawn),9.69%
12,c1c2c(cc3sc(N4CCCCC4)nc13)OCCO2,-13.2%
13,C=CCNc1nc(Nc2ccc(Cl)cc2)nc(OC)n1,52.8% (active)
14,Cc1nn(C)cc1C(=O)NNC(=S)Nc1ccc(Cl)cc1,29.1%
15,Cc1ccc(N=Cc2c(O)cc(C)oc2=O)c(C)c1,-0.65%
16,CCCCC/C=C/C1=CC(=O)C[C@H](c2ccc(Cl)cc2)C1,0.78%
17,O=C(COc1ccccc1F)NNC(=O)c1cc(Br)ccc1Cl,4.62%
18,O=C(COC(=O)c1n[nH]c2ccccc12)Nc1ccccc1Br,53.9% (active)
19,COc1ccc(C(=O)COC(=O)c2ccc3ccccc3n2)cc1,2.48%
20,CN1CCN(S(=O)(=O)c2cccc(C(=O)Nc3sccc3C#N)c2)CC1,3.96%
21,c1cnc(N2CCN(c3ccc4ccccc4n3)CC2)nc1,120% (active)

row,SMILES,activation
1,OCCCNc1nccc(-c2cc(Nc3cccc(Cl)c3)ncn2)n1,-11.1%
2,COc1cccc(N2C(=O)CN(Cc3ccccc3)C2=S)c1,1.66%
3,Cc1ccc(-n2nc(C)c(/C=N/NC(=O)c3cccs3)c2Cl)cc1,11.5%
4,O=C(CSC1=NCCS1)Nc1nc(-c2ccccc2)cs1,18.4%
5,COc1cccc(/C=C/C(=O)Nc2ccc3c(c2)OCCO3)c1,-3.92%
6,Cc1ccccc1NCC(=O)N/N=C\c1ccc([N+](=O)[O-])s1,56.7% (active)
7,COc1ccc(OC)c(/C=N/NC(=O)c2ccc[n+](CC(=O)c3ccccc3)c2)c1,12.9%
8,CC(C)[C@H](NC(=O)N1c2ccccc2NC(=O)[C@@H]1C(C)C)C(=O)N[C@H](C(=O)O)c1ccccc1,0.48%
9,COc1ccc2oc(C(=O)OCC(=O)N(CC(C)C)c3c(N)n(Cc4ccccc4)c(=O)[nH]c3=O)c(C)c2c1,-3.35%
10,Cc1ccc(OCc2n[nH]c(=S)n2-c2ccccc2)cc1,2.23%
11,C(=N/Nc1cc(N2CCOCC2)nc(N2CCOCC2)n1)/c1ccccc1,-0.44%
12,[O-][n+]1c2c(nn1-c1ccc(Cl)c(Cl)c1)-c1nonc1CC2,78.5% (active)
13,NC(=O)N/N=C\c1cccs1,-0.87%
14,CCOC(=O)c1c(C)n(C)c2ccc(OC)c(NS(=O)(=O)CC)c12,55.7% (active)
15,Cc1ccnc(-n2sc3ccccc3c2=O)n1,98.3% (active)
16,Clc1ccccc1SCc1nc2ccccc2[nH]1,-2.01%
17,CCCCCCC(=O)Nc1nc(C)c(-c2csc(Nc3cc(Cl)ccc3OC)n2)s1,40.2%
18,COc1cccc(OC)c1C(=O)Nc1ccc(Cc2ccncc2)cc1,15.6%
19,CNc1ccc([N+](=O)[O-])cc1C(=O)O,-2.24%
20,O=Cc1c(NCCc2cccc(F)c2)c2ccccc2[nH]c1=O,1.73%
21,CCCCNC(=S)N/N=C1\CCCCc2ccccc21,13.7%
